Screens as filed in PubChem.
hNpr1 antagonist – Natriuretic polypeptide receptor (hNpr1) antagonism - Primary qHTS; Atrial natriuretic peptide receptor 1 (Homo sapiens), P16066; HEK293 hNpr1 GloSensor cGMP, ANP-stimulated luminescence; Potency, µM (series often up to 46.3 µM), for the others: at the highest dose activity change, negative = inhibition, actives largely listed as inhibitors; 76,000 tested, 1.6% active; AID 1347048, 2019; calls by dose curve; also: nearly all actives have a fitted effect of over 60% in size
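Compound pre-incubated 30 min at room temperature on GloSensor-loaded HEK293 cells stably carrying hNpr1 and the pGS-40F cGMP biosensor. Stimulation uses hNppA at 0.1 nM final; luminescence is taken at baseline and 20 min post-agonist.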
FLuc inh – Firefly luciferase inhibition profiling of diverse chemical library using quantitative high-throughput screening; purified P. pyralis luciferase, luminescence, biochemical; 76,000 tested, 2.5% active; Luciferin 4-monooxygenase (Photinus pyralis), P08659; AID 1347043, 2019; Potency, µM (top dose mostly 115 µM), most hits filed as inhibitors; also: nearly all actives have a fitted effect of over 65% in size
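Inhibitors were tested against purified firefly luciferase in a biochemical, low-substrate format (both substrates at 10uM) and luminescence measured with a CCD imager.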
NIH3T3 tox – Cytotoxic Profiling in NIH 3T3 Cell Line of Diverse Libraries Using Quantitative High-Throughput Screening | NIH 3T3 viability, CellTiter-Glo ATP luminescence, 48-72 h | 94,000 tested, 4.3% active | AID 1345082, 2018 | Potency, µM (top dose mostly 96.7 µM), for the others: at the top dose activity change, negative = cytotoxicity, usual class: inhibitors; also: nearly all actives have a fitted effect of over 55% in size
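Cytotoxicity is measured as loss of cellular ATP: NIH 3T3 cells (400/well) are exposed to compound for 48 or 72 hr at 37 °C, then CellTiter-Glo luminescence is imaged after 10 min at room temperature.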
HEK cytotox – Cytotoxic Profiling in HEK 293 Cell Line of Diverse Libraries Using Quantitative High-Throughput Screening; HEK 293 viability, ATP luminescence (CellTiter-Glo), 48-72 h; Potency, µM (series often up to 115 µM), for inactives: top-dose activity change, negative = cytotoxicity, most hits filed as inhibitors; 94,000 tested, 6.6% active; also: nearly all actives have a fitted effect of over 60% in size
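Luminescence from cellular ATP, measured with CellTiter-Glo, indicates HEK 293 viability. Cells plated at 250 cells/well are treated with compound for 48 or 72 hr at 37 degree Celsius before reagent addition.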
GPT2 inhibitor – Primary qHTS assay for inhibitors of Glutamate pyruvate transaminase 2 (GPT2); Recombinant GPT2, coupled pyruvate oxidase/HRP Amplex Red fluorescence; Potency, µM (titrated, usually from 57.7 µM), without a hit: at the top dose activity change, negative = inhibition, most hits filed as inhibitors; Alanine aminotransferase 2 (Homo sapiens), Q8TD30; 100,000 tested, 0.25% active; also: nearly all actives have a fitted effect of over 60% in size
Target sequence (Q8TD30 whole entry, looked up): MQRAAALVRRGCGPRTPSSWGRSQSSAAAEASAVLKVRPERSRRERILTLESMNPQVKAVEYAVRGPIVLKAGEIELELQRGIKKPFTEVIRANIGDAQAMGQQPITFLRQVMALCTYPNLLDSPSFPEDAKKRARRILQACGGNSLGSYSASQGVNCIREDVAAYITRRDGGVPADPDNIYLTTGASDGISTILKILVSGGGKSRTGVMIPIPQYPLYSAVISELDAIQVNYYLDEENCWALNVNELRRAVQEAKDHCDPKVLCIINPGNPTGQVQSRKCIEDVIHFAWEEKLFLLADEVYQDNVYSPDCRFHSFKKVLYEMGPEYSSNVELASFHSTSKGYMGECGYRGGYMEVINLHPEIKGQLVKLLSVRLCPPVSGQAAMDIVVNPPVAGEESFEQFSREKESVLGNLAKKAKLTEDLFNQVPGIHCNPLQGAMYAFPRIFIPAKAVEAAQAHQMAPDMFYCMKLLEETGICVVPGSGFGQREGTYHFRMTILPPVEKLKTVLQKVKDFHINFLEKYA
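Inhibition is scored from Amplex Red fluorescence generated when pyruvate oxidase and HRP act on pyruvate released by GPT2. Reactions contain 10ng/uL enzyme, 250uM a-KG and 2mM L-alanine and run 30 min at room temperature.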
Starred values were filed as active, the others as inactive; i = inactive; ? = inconclusive; . = no result given; [ ] = remark or other dose. A selection: hits, their analogues and other compounds. The true share with any hit is near 10%. Unless noted, calls follow the shape of the dose curve; as a rule, active = well fitted curve in the direction sought with a large enough effect; inconclusive = small, poorly fitted or top-dose-only effect, or another doubt; inactive = no such curve, though single readings can be large; an effect the other way counts as inactive or inconclusive. % is scaled to controls: 0 for no effect and ±100 for the full control effect; potency is read from the fitted curve at half-maximal effect.

SMILES	hNpr1 antagonist	FLuc inh	NIH3T3 tox	HEK cytotox	GPT2 inhibitor
CN(Cc1nc2ccc(F)cc2[nH]1)c1cc(C2CC(O)C2)ncn1 (configuration not stated)	7%	i	-28%	-3%	-11%
Cc1ccc(C2Cn3cnc(C(=O)N4CCC(C(=O)NC(C)c5ccccc5)CC4)c3CO2)cc1 (configuration not stated)	5%	28µM*	-3%	-9%	i
O=C(NCC1Cn2cccc2CN1Cc1ccccc1)c1cncc(Br)c1 (configuration not stated)	4%	i	?	89µM*	-22%
COc1ccc(-c2cc(C(=O)N3CCN(Cc4ccccc4)CC3)c3cnn(C)c3n2)cc1	.	.	?	35µM*	.
N#CC1CCN(C(=O)C2CCN(C(=O)c3ccc(-c4cncnc4)cc3)CC2)CC1	.	.	-5%	i	.
O=C(COc1ccccc1)NC1CCCc2c1[nH]c1c(Cl)cccc21 (configuration not stated)	-2%	i	?	45µM*	-5%
CCOc1ccccc1NC(=O)Cn1c(N2CCC(C)CC2)nc(C)cc1=O	-20%	i	?	?	i
Cc1c(CN(C)Cc2cccc3ncccc23)c(=O)n(-c2ccccc2)n1C	0%	i	-25%	-8%	-15%
C[C@H]1CCCN1C(=O)c1nnc(COc2cccc(Cl)c2)n1-c1ccccc1	-3%[70.6 µM]	i	?	?	i
Cc1ccc(C(=O)N2CCC(CCC(=O)N3CCN(c4ccccn4)CC3)CC2)cc1	?	20µM*	-28%	?	i
c1cc(-c2cc(-c3cn[nH]c3)cn3cncc23)ccn1	1%[70.6 µM]	i	28µM*	35µM*	?
NC[C@H]1O[C@H](Cc2cc(-c3cccc(O)c3)on2)CC[C@@H]1O	2.5µM*	56µM*	i	3%[172 µM]	i
NC1(C(=O)N2CCCC(CCc3ccccc3F)C2)CCC1 (configuration not stated)	2%	i	-26%	?	-15%
COc1ccc([C@H]2C[C@@H](O)[C@@H](O)[C@@H]2NC(=O)c2cc3ccccc3s2)cc1	?	i	?	79µM*	1%[88.5 µM]
COc1ccc(NC(=O)c2ccc3c(c2)N(C(=O)c2ccc(OC)cc2)CC3)cc1	?	?	?	?	-10%
CCOc1cc2c(cn1)NCCN(Cc1ccccc1O)C2	1%[70.6 µM]	i	-20%[138 µM]	?	i
COc1cccc(C(=O)N2CCC(N3C[C@H](O)C[C@H]3C(=O)N3CCc4ccccc43)CC2)c1	1%	i	-2%	i	i
O=C(NCC(F)F)c1ccc2nnc(-c3ccc(Cl)cc3)n2c1	.	.	?	1%[172 µM]	-5%[88.5 µM]
O=C1N2CCCC2CN1C1CCN(Cc2ccc(OC(F)(F)F)cc2)CC1 (configuration not stated)	?	i	?	40µM*	?
Cc1nn(-c2ccc(C(F)(F)F)cc2)c(C)c1[C@@H]1C=C[C@@H](NS(=O)(=O)c2ccccc2)C1	-29%	i	40µM*	45µM*	-2%
O=C(NC1CCCCCC1)C1CCN(c2ccnc3ccnn23)CC1	.	.	-50%[138 µM]	?	-1%[88.5 µM]
CCCCNC(=O)CC(c1ccc(OC)cc1OC)c1c[nH]c2c(CC)cccc12 (configuration not stated)	-19%	i	?	?	2%
COc1ccccc1Nc1ccnc(N2CCC(NC(=O)c3ccccc3)CC2)n1	.	.	-10%	?	0%
COC(=O)[C@@H]1Cc2c([nH]c3ccccc23)[C@H]2C[C@H](NC[C@H]3CCCO3)C[C@@H](c3ccccc3F)N21	0%	i	35µM*	?	-6%
CCOc1ccc(-c2cc3c(=O)n(CCNC(=O)c4ccccc4)ccn3n2)cc1	0%	?	-1%	-4%	i
SMILES	hNpr1 antagonist	FLuc inh	NIH3T3 tox	HEK cytotox	GPT2 inhibitor
O=C(c1ccc(C2CCCNC2)cc1)N1CCC(Oc2cccc(F)c2)CC1 (configuration not stated)	-14%	i	40µM*	28µM*	?
COc1ccc(Nc2ccnc(N3CC4CCC(C3)N4CC(F)(F)F)n2)cc1	.	.	40µM*	32µM*	?
COc1ccc(-c2cc(C(=O)NCc3cccs3)nn3cnnc23)cc1	.	.	-44%	-12%	1%
CCOC(=O)C1CCN(C(=O)C2CCc3nnc(C4CCN([S+](=O)([O-])c5ccccc5Cl)CC4)n32)CC1 (configuration not stated)	.	.	-14%	i	i
CC1=C[C@@H](CC#N)[C@H](C(C)C)C[C@H]1CC(=O)N1CCC(C)CC1	-14%[70.6 µM]	i	?	71µM*	5%[88.5 µM]
CC(=O)Nc1ccc(CN2CCC3(CC2)CC(=O)c2ccc(Cl)cc2O3)cc1	12%	i	?	50µM*	i
COc1ccccc1CCC(=O)N1CCCN(c2cc(-c3ccc(Cl)cc3)[nH]n2)CC1	-26%	i	35µM*	?	?
C=CCNC(=O)C(NC(=O)c1ccc(OC)cc1)C1CCN(C(=O)c2cccc(OC)c2)CC1 (configuration not stated)	2%	i	i	i	-24%
Cn1ncc2c(C(=O)NCC(F)(F)F)cc(C(C)(C)C)nc21	.	.	?	?	i
O=C(c1ccc(C(F)(F)F)cc1)N1CCC2(CC1)COc1ccccc1NC2=O	-5%	i	?	79µM*	-9%
CC(=O)N1CCN(c2nc3c(s2)CC(C(=O)Nc2cc(Cl)ccc2F)CC3)CC1 (configuration not stated)	-22%	i	?	40µM*	i
COc1cccc(-c2cc3c(=O)n(CCNC(=O)Cc4ccc(F)cc4)ccn3n2)c1	?	7.9µM*	-10%	-10%	i
C=C(C)[C@@H]1CC[C@](C)(O)[C@@H](OC(=O)c2ccccc2)C1	.	.	.	.	i
O=C(NCCc1ccc(F)cc1)C1CCCCN1Cc1ccc(-c2cccs2)cc1 (configuration not stated)	.	.	?	22µM*	-5%
CN1CCC(NC(=O)C(C)(C)Oc2nn(Cc3cccc(Cl)c3)c3ccccc23)CC1	-26%[70.6 µM]	i	32µM*	40µM*	2%[88.5 µM]
O=C([C@H]1CCCN1C(=O)Nc1ccccc1)N1CCC(N2CCOC2=O)CC1	.	.	i	-3%	?
COc1ccc(C(=O)N2CCC3(CC2)OC(=O)N(Cc2csc(C)n2)C3(C)c2ccccc2)cn1 (configuration not stated)	3%	i	?	3%	-18%
O=C(Cc1cccc(Cl)c1)N1CCC(C(=O)N2CCCC2c2nc3ccncc3[nH]2)CC1 (configuration not stated)	.	.	0%	i	i
